Here are results for five molecules from PubChem BioAssay.

Assay [1] has as its system PRMT1 (protein arginine N-methyltransferase 1). The assay is described as follows: PRMT1 binders on small-molecule microarrays, primary screen, biochemical, small-molecule microarray, 635 nm fluorescence (AID 1088).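 Further: binding of Prmt1 protein to compounds spotted on small-molecule microarray slides.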 As to conditions: small-molecule microarray binding, higher = more signal.
Assay [2] can be described thus: yeast growth modulation, basal conditions, primary screen, YJM789 clinical isolate, OD600, 24 h (AID 1089).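 Further: growth of clinical yeast isolate S. cerevisiae YJM 789 seeded 1000 cells per well; test concentration not given here.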 As to conditions: S. cerevisiae YJM789 growth, higher = more signal, called active from +8 up or from −8 down.
Assay [3] in a line: fission yeast growth modulation, primary screen, strain 972, OD600, 24 h, no modulator (AID 1090).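 Further: basal condition with compound alone and no growth modifier present; test concentration not given here.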 To be noted: S. pombe 972 growth, higher = more signal, called active from +8 up or from −8 down.
Assay [4] is described as follows: S. cerevisiae growth modulation with rapamycin, primary screen, strain BY4716, OD600, 96 h (AID 1091). Further: test concentration not given here. To be noted: higher = more signal, called active from +8 up or from −8 down.
Assay [5] deals with Torsin-1A-interacting protein 2 (Homo sapiens) (UniProt Q8NFQ8). The assay is described as follows: LULL1 binders on small-molecule microarray, primary screen, cell lysate, human LULL1 lysate, 635/667 nm fluorescence (AID 1092).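 Further: probe is lysate of COS7 cells overexpressing human LULL1; score merges per-feature 667 nm fluorescence with signal-to-noise.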 As to conditions: hLULL1 lysate binding, 635 nm fluorescence, higher = more signal.
The nature of assay [6]: E. coli growth modulation, two-sided OD650, primary screen, E. coli filamentation project, strain DRC41, 24 h (AID 1093).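 Further: MC1000 strain lacking acrAB efflux and sulA so SOS filamentation is blocked; test concentration not given here.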 As to conditions: OD650, 24 h, higher = more signal, called active from +8 up or from −8 down.
A short description of assay [7]: small-molecule microarray binders of probe aLefty2, primary screen, biochemical, biotinylated probe, 635/667 nm fluorescence (AID 1094).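 Further: score merges spot fluorescence near 667 nm with spot signal-to-noise ratio.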 As to conditions: higher = more signal.
Assay [8] concerns Noggin (protein binding on small-molecule microarray). The assay is described as follows: Noggin binders on small-molecule microarray, primary screen, biochemical, 635/667 nm fluorescence (AID 1095).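 Further: score merges 667 nm feature fluorescence with signal to noise over triplicate slides.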 To be noted: 635 nm fluorescence, higher = more signal.
The target in assay [9] is Neurogenic locus notch homolog protein 3 (Homo sapiens) (UniProt Q9UM47). The assay is described as follows: NOTCH3 binders on small-molecule microarray, primary screen, biochemical, 635/667 nm fluorescence (AID 1096). To be noted: NOTCH3 binding, 635 nm fluorescence, higher = more signal.
The nature of assay [10]: small-molecule microarray binders of probe aEGFR, primary screen, biochemical, biotinylated probe, 635/667 nm fluorescence (AID 1097).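 Further: probe is a biotinylated anti-EGFR antibody binding compounds printed on slides; score combines fluorescence near 667 nm and signal to noise of each spot.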 To be noted: higher = more signal.
For assay [11], the system named is Plasmodium falciparum Sir2 (PF13_0152, Sir2A). The assay is described as follows: pfSir2 binders on small-molecule microarrays, primary screen, biochemical, small-molecule microarray, 635 nm fluorescence (AID 1098).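 Further: score merges spot fluorescence intensity with its signal-to-noise ratio.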 To be noted: small-molecule microarray binding, fluorescence 635 nm; higher = more signal.
Assay [12] can be described thus: small-molecule microarray binders of probe aDKK1, primary screen, biochemical, biotinylated probe, 635/667 nm fluorescence (AID 1099).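 Further: score merges 667nm spot fluorescence with signal to noise across triplicate slides; reference of the scale not given here.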 As to conditions: higher = more signal.
A short description of assay [13]: small-molecule microarray binders of probe aCHRDL2, primary screen, biochemical, biotinylated probe, 635/667 nm fluorescence (AID 1100). As to conditions: higher = more signal.
Assay [14] is described as follows: splicing luciferase reporter signal modulators, primary screen, spliceosome inhibition project, cell-based, HEK293, splice +/- reporter (AID 1101).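 Further: HEK293 cells carrying a splicing-competent luciferase reporter gene; test concentration not given here.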 To be noted: luminescence, 24 h, higher = more signal, called active from +8 up or from −8 down. (A reporter such as luciferase makes a cellular process visible.)
The target of assay [15] is Fibroblast growth factor 10 (Homo sapiens) (UniProt O15520). The assay is described as follows: FGF10 binders on small-molecule microarrays, primary screen, biochemical, small-molecule microarray, 635 nm fluorescence (AID 1102). To be noted: FGF10 binding, fluorescence 635 nm, higher = more signal.
The subject of assay [16] is glycogen synthase kinase-3 (GSK3A per assay name; protocol says GSK3B). The assay is described as follows: GSK3 binders on small-molecule microarrays, primary screen, biochemical, small-molecule microarray, 635 nm fluorescence, GSK3A (AID 1103). Further: the record names both GSK3A and GSK3B. As to conditions: small-molecule microarray binding, fluorescence 635 nm; higher = more signal.
Assay [17] has as its target Epidermal growth factor receptor (Homo sapiens) (UniProt P00533). The assay is described as follows: EGFR binders on small-molecule microarrays, primary screen, biochemical, small-molecule microarray, 635 nm fluorescence (AID 1104).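 Further: score merges 667 nm emission intensity with spot signal to noise over triplicate slides.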 To be noted: EGFR binding, higher = more signal.
In assay [18] the target is Follistatin-related protein 3 (Homo sapiens) (UniProt O95633). Put plainly: FSTL3 binders on small-molecule microarrays, primary screen, biochemical, small-molecule microarray, 635 nm fluorescence (AID 1105).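 Further: score merges emission near 667 nm and signal to noise per printed spot across three slides.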 As to conditions: FSTL3 binding, higher = more signal.
For assay [19], the target named is Dickkopf-related protein 1 (Homo sapiens) (UniProt O94907). Put plainly: DKK1 binders on small-molecule microarrays, primary screen, biochemical, small-molecule microarray, 635 nm fluorescence scan (AID 1106).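 Further: score merges emission near 667 nm with signal to noise over three replicate slides.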 To be noted: DKK1 binding, higher = more signal.
Assay [20] concerns Inhibin beta A chain (activin A). The assay is described as follows: INHBA (activin A) binders on microarrays, primary screen, biochemical, small-molecule microarray, 635 nm fluorescence scan (AID 1107).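 Further: mouse activin A protein probed at 4.33 µg/mL on printed slides; score merges bound-protein fluorescence near 667 nm with spot signal-to-noise.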 To be noted: small-molecule microarray binding, higher = more signal.

Each structure is given as a SMILES string. Active and inactive are the calls of the source.

Fibroblast growth factor 10 (Homo sapiens), sequence (O15520 whole entry, looked up): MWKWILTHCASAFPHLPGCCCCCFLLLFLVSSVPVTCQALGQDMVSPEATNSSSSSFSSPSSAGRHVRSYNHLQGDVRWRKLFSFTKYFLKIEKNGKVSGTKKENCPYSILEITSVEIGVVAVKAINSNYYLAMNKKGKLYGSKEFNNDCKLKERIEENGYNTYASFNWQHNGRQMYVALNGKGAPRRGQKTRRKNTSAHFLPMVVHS
Dickkopf-related protein 1 (Homo sapiens), sequence (O94907 whole entry, looked up): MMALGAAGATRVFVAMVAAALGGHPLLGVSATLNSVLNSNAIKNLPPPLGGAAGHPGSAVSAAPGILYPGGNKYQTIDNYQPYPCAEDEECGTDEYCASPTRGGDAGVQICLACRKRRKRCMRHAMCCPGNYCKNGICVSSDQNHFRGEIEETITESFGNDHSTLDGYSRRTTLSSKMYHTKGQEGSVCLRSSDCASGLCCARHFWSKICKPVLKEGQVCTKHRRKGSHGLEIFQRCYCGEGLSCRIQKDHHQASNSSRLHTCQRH
Neurogenic locus notch homolog protein 3 (Homo sapiens), sequence (Q9UM47 whole entry, looked up): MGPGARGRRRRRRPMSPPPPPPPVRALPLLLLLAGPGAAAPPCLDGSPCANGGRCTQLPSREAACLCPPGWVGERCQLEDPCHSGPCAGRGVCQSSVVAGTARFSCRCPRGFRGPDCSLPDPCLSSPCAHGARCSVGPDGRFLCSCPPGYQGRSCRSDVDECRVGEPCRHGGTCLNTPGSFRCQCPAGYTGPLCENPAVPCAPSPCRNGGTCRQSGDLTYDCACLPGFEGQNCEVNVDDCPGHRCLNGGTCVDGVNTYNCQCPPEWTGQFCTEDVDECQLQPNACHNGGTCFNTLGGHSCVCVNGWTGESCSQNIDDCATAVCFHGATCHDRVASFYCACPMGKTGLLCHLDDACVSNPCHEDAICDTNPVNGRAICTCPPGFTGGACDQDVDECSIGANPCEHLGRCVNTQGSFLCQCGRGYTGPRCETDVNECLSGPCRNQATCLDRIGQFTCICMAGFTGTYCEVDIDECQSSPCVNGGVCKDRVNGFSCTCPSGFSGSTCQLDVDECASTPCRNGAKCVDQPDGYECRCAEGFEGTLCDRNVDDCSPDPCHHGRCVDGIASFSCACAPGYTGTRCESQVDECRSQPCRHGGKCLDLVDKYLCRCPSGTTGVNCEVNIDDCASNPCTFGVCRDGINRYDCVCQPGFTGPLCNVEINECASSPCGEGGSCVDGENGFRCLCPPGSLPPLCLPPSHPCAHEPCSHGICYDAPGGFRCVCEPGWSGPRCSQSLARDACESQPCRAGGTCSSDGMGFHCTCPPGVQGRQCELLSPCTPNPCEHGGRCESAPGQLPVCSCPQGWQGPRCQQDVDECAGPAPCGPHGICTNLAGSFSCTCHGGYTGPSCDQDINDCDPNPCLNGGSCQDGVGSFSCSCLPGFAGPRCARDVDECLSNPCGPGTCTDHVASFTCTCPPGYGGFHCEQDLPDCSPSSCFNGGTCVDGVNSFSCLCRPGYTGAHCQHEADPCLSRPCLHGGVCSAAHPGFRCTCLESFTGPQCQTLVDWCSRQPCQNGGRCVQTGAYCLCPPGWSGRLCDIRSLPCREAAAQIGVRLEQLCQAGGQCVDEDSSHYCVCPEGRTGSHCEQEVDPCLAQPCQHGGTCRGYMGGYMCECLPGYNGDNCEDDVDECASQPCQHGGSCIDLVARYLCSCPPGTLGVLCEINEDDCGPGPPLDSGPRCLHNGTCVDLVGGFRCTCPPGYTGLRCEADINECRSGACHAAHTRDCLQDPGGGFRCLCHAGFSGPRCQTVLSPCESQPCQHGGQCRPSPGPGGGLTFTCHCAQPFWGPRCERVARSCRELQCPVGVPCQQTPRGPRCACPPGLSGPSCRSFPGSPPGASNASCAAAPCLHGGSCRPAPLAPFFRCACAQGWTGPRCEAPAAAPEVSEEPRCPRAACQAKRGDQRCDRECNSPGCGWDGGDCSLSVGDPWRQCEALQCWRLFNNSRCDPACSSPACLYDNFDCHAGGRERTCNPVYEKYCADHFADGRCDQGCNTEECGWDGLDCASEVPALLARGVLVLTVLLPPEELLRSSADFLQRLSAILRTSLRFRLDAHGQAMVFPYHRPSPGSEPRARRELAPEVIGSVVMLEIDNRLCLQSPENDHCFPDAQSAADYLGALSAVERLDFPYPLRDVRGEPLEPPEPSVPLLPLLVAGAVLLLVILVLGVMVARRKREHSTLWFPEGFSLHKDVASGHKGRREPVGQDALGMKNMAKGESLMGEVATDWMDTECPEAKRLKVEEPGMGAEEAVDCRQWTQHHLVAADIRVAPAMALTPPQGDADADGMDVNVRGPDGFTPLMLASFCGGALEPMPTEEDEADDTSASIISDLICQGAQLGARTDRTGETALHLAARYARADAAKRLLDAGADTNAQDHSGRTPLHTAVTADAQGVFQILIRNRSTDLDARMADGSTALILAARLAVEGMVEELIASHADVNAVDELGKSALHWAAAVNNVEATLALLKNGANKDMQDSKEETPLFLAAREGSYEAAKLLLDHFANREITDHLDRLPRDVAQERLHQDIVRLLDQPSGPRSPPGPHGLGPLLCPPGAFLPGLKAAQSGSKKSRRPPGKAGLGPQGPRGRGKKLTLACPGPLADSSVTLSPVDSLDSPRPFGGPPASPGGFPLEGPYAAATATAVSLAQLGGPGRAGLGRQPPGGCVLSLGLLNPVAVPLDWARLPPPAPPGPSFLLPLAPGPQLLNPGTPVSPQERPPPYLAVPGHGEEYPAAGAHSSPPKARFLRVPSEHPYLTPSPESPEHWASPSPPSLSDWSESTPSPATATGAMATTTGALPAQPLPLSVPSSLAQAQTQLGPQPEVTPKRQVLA
Follistatin-related protein 3 (Homo sapiens), sequence (O95633 whole entry, looked up): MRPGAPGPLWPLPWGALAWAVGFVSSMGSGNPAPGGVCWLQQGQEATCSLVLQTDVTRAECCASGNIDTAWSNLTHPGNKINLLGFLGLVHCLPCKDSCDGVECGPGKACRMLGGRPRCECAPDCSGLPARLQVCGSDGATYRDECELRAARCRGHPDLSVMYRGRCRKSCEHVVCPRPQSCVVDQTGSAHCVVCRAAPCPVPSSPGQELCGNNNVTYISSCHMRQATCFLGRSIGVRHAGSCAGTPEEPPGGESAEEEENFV
Epidermal growth factor receptor (Homo sapiens), sequence (P00533 whole entry, looked up): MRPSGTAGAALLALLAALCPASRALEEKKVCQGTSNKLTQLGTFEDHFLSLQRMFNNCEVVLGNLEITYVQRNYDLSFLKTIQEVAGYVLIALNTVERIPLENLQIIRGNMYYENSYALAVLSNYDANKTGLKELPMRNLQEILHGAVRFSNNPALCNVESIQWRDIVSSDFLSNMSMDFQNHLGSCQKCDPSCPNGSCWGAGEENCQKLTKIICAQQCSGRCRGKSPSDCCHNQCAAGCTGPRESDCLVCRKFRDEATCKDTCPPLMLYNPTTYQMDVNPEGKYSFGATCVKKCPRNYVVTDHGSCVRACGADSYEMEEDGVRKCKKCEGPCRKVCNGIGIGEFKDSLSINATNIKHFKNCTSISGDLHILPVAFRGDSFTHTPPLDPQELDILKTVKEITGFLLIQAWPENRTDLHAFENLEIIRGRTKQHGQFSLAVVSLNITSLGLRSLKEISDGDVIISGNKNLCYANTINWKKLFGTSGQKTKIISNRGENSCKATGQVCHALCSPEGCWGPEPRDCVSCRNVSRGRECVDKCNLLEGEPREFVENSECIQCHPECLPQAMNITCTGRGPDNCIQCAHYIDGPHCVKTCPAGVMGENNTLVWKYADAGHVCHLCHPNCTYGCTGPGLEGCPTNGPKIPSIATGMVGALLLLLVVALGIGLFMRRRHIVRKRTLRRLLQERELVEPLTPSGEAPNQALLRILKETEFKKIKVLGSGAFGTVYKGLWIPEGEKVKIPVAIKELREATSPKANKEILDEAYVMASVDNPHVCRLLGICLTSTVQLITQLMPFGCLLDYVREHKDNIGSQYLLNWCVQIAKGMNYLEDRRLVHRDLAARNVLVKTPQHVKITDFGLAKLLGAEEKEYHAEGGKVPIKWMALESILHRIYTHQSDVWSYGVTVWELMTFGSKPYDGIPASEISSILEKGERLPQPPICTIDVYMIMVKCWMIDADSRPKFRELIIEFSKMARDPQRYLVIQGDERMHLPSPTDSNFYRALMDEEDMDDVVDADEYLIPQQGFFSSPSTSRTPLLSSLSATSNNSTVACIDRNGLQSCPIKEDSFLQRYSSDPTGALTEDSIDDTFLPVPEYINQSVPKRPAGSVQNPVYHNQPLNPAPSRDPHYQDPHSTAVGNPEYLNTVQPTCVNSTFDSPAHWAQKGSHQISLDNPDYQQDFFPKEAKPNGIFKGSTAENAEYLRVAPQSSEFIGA
Torsin-1A-interacting protein 2 (Homo sapiens), sequence (Q8NFQ8 whole entry, looked up): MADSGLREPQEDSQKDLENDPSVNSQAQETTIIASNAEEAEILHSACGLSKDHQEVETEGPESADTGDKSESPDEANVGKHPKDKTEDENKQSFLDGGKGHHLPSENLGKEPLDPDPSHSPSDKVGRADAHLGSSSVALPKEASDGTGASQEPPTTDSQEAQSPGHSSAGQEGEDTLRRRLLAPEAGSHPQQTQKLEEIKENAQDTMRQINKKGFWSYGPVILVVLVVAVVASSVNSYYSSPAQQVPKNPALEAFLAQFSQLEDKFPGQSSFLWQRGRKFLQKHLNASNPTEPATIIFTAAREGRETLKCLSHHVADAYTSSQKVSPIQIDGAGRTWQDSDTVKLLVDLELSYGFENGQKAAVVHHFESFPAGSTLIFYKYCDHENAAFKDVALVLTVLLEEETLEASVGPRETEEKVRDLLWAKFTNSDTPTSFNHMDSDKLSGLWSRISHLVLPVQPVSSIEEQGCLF

Turning to `O=C1NC(=O)C2C1C=CC(C(O)c1cccc(O)c1)N2Nc1ccc(Cl)cc1Cl` (stereo not given), the composite z-score in assay [1] is -1.24; in assay [5], 0.991; in [7], 0.0893; in [8], 0.115; in [9] it was -0.207; in assay [10] it was 0.012. Further, the composite z-score is -0.195 in assay [11]; 0.454 in [12]; 0.815 in assay [13]; 0.0046 in assay [15]; -0.607 in assay [16]; -0.531 in assay [17]. Further, the composite z-score in assay [18] is -0.358; in assay [19] it was -0.555; in [20] it was 0.519. In addition, the z-score in assay [2] is -0.927 (inactive); in assay [3], 0.765 (inactive); in [4], 0.668 (inactive); in assay [6], -2.08 (inactive); in assay [14], 1.16 (inactive).

As for `COc1ccc(C#Cc2ccc3c(c2)[C@]2(C(=O)N3)[C@H](C(=O)Nc3nc4ccccc4s3)[C@H]3C(=O)O[C@H](c4ccccc4)[C@H](c4ccccc4)N3[C@@H]2c2ccc(OCCO)cc2)cc1`, the composite z-score in assay [1] was 1.55; in [5], 2.7; in assay [7] it was -0.0412; in [8] it was 0.994; in [9], 1.1; in assay [10], 0.123. Further, the composite z-score turned out to be 0.937 in [11]; 0.72 in [12]; 0.766 in assay [13]; 1.17 in assay [15]; 1.3 in [16]; 0.209 in assay [17]. For the same molecule, the composite z-score was 1.13 in [18], 0.629 in assay [19] and -0.37 in assay [20]. Besides, the z-score was 3.16 (inactive) in [2]; 2.06 (inactive) in assay [3]; 1.64 (inactive) in [4]; 0.361 (inactive) in assay [6]; -0.126 (inactive) in [14].

Turning to `C=CCC(OC(C)=O)[C@@H]1[C@@H](N(Cc2ccc(-c3cccc(C(F)(F)F)c3)o2)C(=O)c2cccc3ccccc23)c2cc(OCCCO)ccc2N1C(=O)c1ccc2ccccc2c1` (stereo not given in full), the composite z-score in assay [1] was -0.429; in assay [5], -0.255; in assay [7], -0.0728; in assay [8], 0.307; in [9] it was -0.1; in assay [10] it was -0.122. In addition, the composite z-score was 0.542 in assay [11]; 0.0086 in assay [12]; 0.256 in [13]; 0.119 in [15]; -1.08 in assay [16]; 0.142 in assay [17]. Besides, the composite z-score in assay [18] is 0.317; in assay [19] it was 0.289; in assay [20] it was 1.2. In addition, the z-score was 0.611 (inactive) in [2]; 0.609 (inactive) in assay [3]; -0.549 (inactive) in assay [4]; 0.0268 (inactive) in [6]; -0.874 (inactive) in assay [14].

In the case of `COc1ccc(NC(=O)O[C@H]2[C@H](OC(=O)Nc3ccc4c(c3)OCO4)[C@H](OC(=O)Nc3ccc4c(c3)OCO4)[C@@H](OC)O[C@@H]2CO)cc1`, the composite z-score in [1] was 1.54; in assay [5], 2.96; in [7] it was -0.121; in assay [8], -0.0137; in assay [9] it was 0.569; in assay [10], -0.0922. In addition, the composite z-score in assay [11] is 1.51; in assay [12] it was 0.125; in [13] it was 0.58; in assay [15], 0.81; in assay [16], 1.23; in assay [17] it was -0.385. The composite z-score in assay [18] came to 0.59; in assay [19], 0.409; in assay [20] it was 0.753. Besides, the z-score was 1.87 (inactive) in assay [2]; 1.41 (inactive) in assay [3]; 4.72 (inactive) in assay [4]; 0.212 (inactive) in assay [6]; -0.213 (inactive) in assay [14].

Turning to `C[C@]1(C(=O)NCC(F)(F)F)c2ccccc2C(=O)N(Cc2ccc(OC(F)(F)F)cc2)[C@H]1c1ccc(CO)cc1`, the composite z-score in assay [1] is 0.64; in [5], 1.03; in [7] it was -0.133; in assay [8], 0.344; in assay [9], -0.464; in assay [10], -0.0987. Besides, the composite z-score in assay [11] is 1.34; in assay [12], -0.0378; in [13] it was 0.0314; in assay [15] it was 0.155; in [16], -0.507; in [17] it was 0.179. For the same molecule, the values for the composite z-score in assay [18], in [19] and in assay [20] were -0.345, 0.0106 and 0.19, respectively. Moreover, the z-score in assay [2] is 0.0118 (inactive); in [3] it was -0.47 (inactive); in assay [4], -0.568 (inactive); in assay [6] it was -0.975 (inactive); in [14], -0.24 (inactive).
